Laboratory results: PubChem BioAssay (EPA / NIEHS)
Calls of active or inactive are those of the source. Rule for the calls: active = hit-call score of the fitted dose curve at least 0.9, where 1 is the maximum; inactive = score below 0.9.

What was measured:
[1] = APR_HepG2_NuclearSize_72hr: Apredica 72-hour HepG2 Assay for Nuclear Size (AID 2282925); conditions: high-content imaging, actives raise or lower the signal
In short: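 HepG2 cells dosed 72 h at 0.39–200 uM (10 concentrations, duplicate) in 0.5% v/v DMSO final. Fixed, Hoechst 33342-stained nuclei imaged; nuclear diameter measured by automated image analysis. Bidirectional fit versus DMSO.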

[2] = ATG_CRE_CIS: Attagene CIS-FACTORIAL HepG2 Assay for human cAMP Responsive Element (CRE) binding protein 3 (AID 2282926); conditions: HepG2 CRE cis-reporter, Attagene multiplexed mRNA; actives raise or lower the signal
In short: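 Transfected HepG2 were treated for 24 hours, then RNA was extracted and reporter cDNA amplified with sequence-specific primers. Labelled fragments were separated by capillary electrophoresis, and the CRE signal was fitted bidirectionally with DMSO as baseline.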

[3] = molecular target: CCAAT/enhancer-binding protein beta (Homo sapiens) (UniProt P17676); assay: ATG_C_EBP_CIS: Attagene CIS-FACTORIAL HepG2 Assay for human CCAAT/Enhancer Binding Protein (C/EBP) beta (AID 2282927); conditions: HepG2 Attagene cis-factorial transcription factor reporter; actives raise or lower the signal
In short: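 Transiently transfected HepG2 (MRTU library, endogenous TF-driven promoters); 24 h dosing; total RNA → oligo(dT) RT → PCR → 6-FAM primer extension → HpaI digest → CE; fit bidirectionally vs DMSO.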

[4] = ATG_CMV_CIS: Attagene CIS-FACTORIAL HepG2 Assay for human CMV (Internal Marker) (AID 2282928); conditions: HepG2 CMV promoter reporter, transcription factor profiling; actives raise or lower the signal;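 note: endpoint acts as a background internal control marker rather than a target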
In short: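 Endogenous transcription factor activity read in HepG2 via transfected cis-promoter reporter units. After 24 h dosing, reporter mRNA measured by RT-PCR/capillary electrophoresis; gain or loss of signal fit relative to DMSO.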

[5] = ATG_DR4_LXR_CIS: Attagene CIS-FACTORIAL HepG2 Assay for human Liver X Receptor (LXR), DR4 submotif (AID 2282929); conditions: HepG2 Attagene DR4 cis-reporter, mRNA transcription; actives raise or lower the signal
In short: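 Cells were transfected with multiple reporter transcription units, exposed to chemicals for 24 hours, then lysed for RNA. Reporter mRNA induction was measured by RT-PCR with capillary electrophoresis detection and fitted in both directions relative to DMSO.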

[6] = molecular target: Aryl hydrocarbon receptor (Homo sapiens) (UniProt P35869); assay: ATG_Ahr_CIS: Attagene CIS-FACTORIAL HepG2 Assay for human Aryl Hydrocarbon Receptor (Ahr) (AID 2282930); conditions: HepG2 AhR cis-factorial reporter transcription; actives raise or lower the signal
In short: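 Read-out: reporter mRNA quantified by RT-PCR with fluorescent primer extension and capillary electrophoresis. Human HepG2 liver cells carried transfected cis-promoter reporter units and were exposed to chemical for 24 h; gain or loss fitted relative to DMSO.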

[7] = ATG_AP_1_CIS: Attagene CIS-FACTORIAL HepG2 Assay for human Activator Protein 1 (AP-1) (AID 2282931); conditions: HepG2 Attagene cis-factorial AP-1 reporter mRNA; actives raise or lower the signal
In short: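 Endogenous transcription-factor activity in human HepG2 liver cells is read through a cis-promoter reporter transcript, sampled 24 h after dosing. Detection uses RT-PCR with capillary electrophoresis; values come from bidirectional fitting relative to DMSO.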

[8] = ATG_AP_2_CIS: Attagene CIS-FACTORIAL HepG2 Assay for human Activator Protein 2 (AP-2) (AID 2282932); conditions: HepG2 AP-2 cis-reporter, Attagene transcription factor profiling; actives raise or lower the signal
In short: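 Multiplexed mRNA reporter assay in HepG2: cis-regulated units report endogenous factor activity after 24 h treatment. Fluorescence from capillary electrophoresis of RT-PCR products gives the signal, with DMSO as baseline.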

[9] = ATG_BRE_CIS: Attagene CIS-FACTORIAL HepG2 Assay for human Bone Morphogenetic Protein (BMP) Response Element (BRE) (AID 2282933); conditions: HepG2 BMP response element reporter, Attagene transcription factor profiling; actives raise or lower the signal
In short: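 Fluorescence-labelled reporter cDNA fragments, separated by capillary electrophoresis, gave the signal for this component of a 52-readout multiplex. HepG2 cells were transfected, exposed to chemicals for 24 h, and compared with DMSO using bidirectional fitting.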

[10] = molecular target: Retinoic acid receptor alpha (Homo sapiens) (UniProt P10276); assay: ATG_DR5_RAR_CIS: Attagene CIS-FACTORIAL HepG2 Assay for human Retinoic Acid Receptor Alpha (RARE), DR5 submotif (AID 2282934); conditions: HepG2 Attagene cis-factorial RARE DR5 reporter, mRNA; actives raise or lower the signal;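 for AC50: reporter responds to endogenous RAR alpha beta and gamma in HepG2 not RARA alone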
In short: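 Read-out: DR5-driven reporter transcript measured by RT-PCR, 6-FAM primer extension, HpaI digest and capillary electrophoresis. Human HepG2 liver cells carry transiently transfected cis-element reporter constructs; dosing lasts 24 h. Gain or loss of signal fitted against DMSO baseline.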

[11] = ATG_E_Box_CIS: Attagene CIS-FACTORIAL HepG2 Assay for human Enhancer Box (E-box) (AID 2282936); conditions: HepG2 E-box cis-reporter transcription, actives raise or lower the signal
In short: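 First, HepG2 cells receive multiple cis-regulated reporter constructs by transient transfection. Next, chemicals are applied for 24 h. Finally, reporter mRNA is quantified via RT-PCR and capillary electrophoresis, with DMSO as baseline.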

[12] = ATG_M_61_CIS: Attagene CIS-FACTORIAL HepG2 Assay for M61 Transcription Factor (Internal Marker) (AID 2282937); conditions: HepG2 Attagene CIS-FACTORIAL M61 internal marker reporter; actives raise or lower the signal
In short: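 Cells were transfected with reporter units under cis-regulatory promoters, treated with chemicals for 24 h, then lysed for RNA. Reporter transcripts were quantified by RT-PCR and capillary electrophoresis, and activity was fitted bidirectionally against DMSO.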

[13] = ATG_EGR_CIS: Attagene CIS-FACTORIAL HepG2 Assay for human Early Growth Response 1 (EGR1) (AID 2282938); conditions: HepG2 Attagene CIS-FACTORIAL EGR reporter mRNA; actives raise or lower the signal
In short: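 Endogenous TF activity in HepG2 liver cells was gauged through cis-promoter reporter constructs transiently transfected. After 24 h dosing, reporter mRNA was quantified by RT-PCR and capillary electrophoresis, and curves fitted in both directions versus DMSO.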

[14] = ATG_M_19_CIS: Attagene CIS-FACTORIAL HepG2 Assay for M19 Transcription Factor (Internal Marker) (AID 2282939); conditions: HepG2 Attagene CIS-FACTORIAL M19 internal marker reporter; actives raise or lower the signal
In short: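 HepG2, MRTU transient transfection, 24 h dosing. Total RNA → RT-PCR → 6-FAM primer extension → HpaI digest → CE fluorescence. Bidirectional curve fit, DMSO negative control.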

[15] = ATG_ERE_CIS: Attagene CIS-FACTORIAL HepG2 Assay for Estrogen Response Element (ERE) (AID 2282940); conditions: HepG2 ERE cis-reporter, Attagene RNA transcript; actives raise or lower the signal
In short: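 After a 24 h chemical treatment, RNA from reporter-transfected HepG2 cells is reverse-transcribed, PCR-amplified and fluorescently labelled. Fragments separated by capillary electrophoresis give reporter signal; DMSO serves as negative control.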

[16] = ATG_Ets_CIS: Attagene CIS-FACTORIAL HepG2 Assay for human Erythroblast Transformation Specific (ETS) (AID 2282941); conditions: HepG2 ETS cis-reporter transcription, actives raise or lower the signal
In short: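 Steps: transfect HepG2 with multiple reporter units; treat compound 24 h; isolate RNA, DNase-treat, reverse-transcribe; PCR-amplify, label with 6-FAM, digest with HpaI; separate by capillary electrophoresis. Activity fitted both directions versus DMSO.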

[17] = molecular target: Hepatocyte nuclear factor 3-beta (Homo sapiens) (UniProt Q9Y261); assay: ATG_FoxA2_CIS: Attagene CIS-FACTORIAL HepG2 Assay for human Forkhead box A2 (FOXA2) (AID 2282942); conditions: HepG2 cis-reporter transcription factor activity, 24 h; actives raise or lower the signal
In short: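 Endogenous transcription factor activity was read in HepG2 cells carrying transiently transfected cis-promoter reporter units. After 24 h dosing, reporter mRNA was quantified by RT-PCR and capillary electrophoresis, and values fitted bidirectionally versus DMSO.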

[18] = ATG_FoxO_CIS: Attagene CIS-FACTORIAL HepG2 Assay for human Forkhead box O (FoxO) (AID 2282943); conditions: HepG2 Attagene cis-reporter, FoxO element, mRNA; actives raise or lower the signal
In short: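 Read-out: fluorescence of 6-FAM-labelled reporter cDNA fragments resolved by capillary electrophoresis. Transiently transfected HepG2 cells were dosed for 24 h; activity fitted in both directions relative to DMSO controls.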

[19] = ATG_GATA_CIS: Attagene CIS-FACTORIAL HepG2 Assay for human GATA Binding Protein (AID 2282944); conditions: HepG2 GATA cis-element reporter, Attagene multiplex mRNA; actives raise or lower the signal
In short: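 Cells: HepG2, transiently transfected with cis-regulated reporter transcription units. Exposure: 24 h. Detection: RT-PCR plus capillary electrophoresis of FAM-labeled fragments. Analysis: bidirectional, DMSO as baseline.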

[20] = molecular target: Transcription factor E2F1 (Homo sapiens) (UniProt Q01094); assay: ATG_E2F_CIS: Attagene CIS-FACTORIAL HepG2 Assay for human E2F Transcription Factor 1 (AID 2282935); conditions: HepG2 Attagene cis-reporter, E2F reporter RNA transcripts; actives raise or lower the signal
In short: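 Measures reporter transcript levels via RT-PCR with capillary electrophoresis detection in HepG2 cells harboring cis-regulated reporter units; 24 h post-dose; bidirectional curve fitting with DMSO as baseline.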

Measured: AC50

Sequence of Hepatocyte nuclear factor 3-beta (Homo sapiens) (Q9Y261 whole entry, looked up): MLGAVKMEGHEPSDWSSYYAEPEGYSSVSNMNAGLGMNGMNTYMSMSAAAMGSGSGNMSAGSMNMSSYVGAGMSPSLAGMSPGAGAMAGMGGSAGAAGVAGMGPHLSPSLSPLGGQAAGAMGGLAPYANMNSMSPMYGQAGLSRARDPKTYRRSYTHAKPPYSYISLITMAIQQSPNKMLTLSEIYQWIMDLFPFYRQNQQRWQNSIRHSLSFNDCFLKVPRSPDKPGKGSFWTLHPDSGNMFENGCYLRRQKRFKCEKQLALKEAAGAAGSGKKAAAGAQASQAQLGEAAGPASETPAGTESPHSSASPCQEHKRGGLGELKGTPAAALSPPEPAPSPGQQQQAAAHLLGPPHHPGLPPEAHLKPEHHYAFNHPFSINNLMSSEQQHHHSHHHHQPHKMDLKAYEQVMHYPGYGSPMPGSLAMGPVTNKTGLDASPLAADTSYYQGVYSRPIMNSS
Sequence of Transcription factor E2F1 (Homo sapiens) (Q01094 whole entry, looked up): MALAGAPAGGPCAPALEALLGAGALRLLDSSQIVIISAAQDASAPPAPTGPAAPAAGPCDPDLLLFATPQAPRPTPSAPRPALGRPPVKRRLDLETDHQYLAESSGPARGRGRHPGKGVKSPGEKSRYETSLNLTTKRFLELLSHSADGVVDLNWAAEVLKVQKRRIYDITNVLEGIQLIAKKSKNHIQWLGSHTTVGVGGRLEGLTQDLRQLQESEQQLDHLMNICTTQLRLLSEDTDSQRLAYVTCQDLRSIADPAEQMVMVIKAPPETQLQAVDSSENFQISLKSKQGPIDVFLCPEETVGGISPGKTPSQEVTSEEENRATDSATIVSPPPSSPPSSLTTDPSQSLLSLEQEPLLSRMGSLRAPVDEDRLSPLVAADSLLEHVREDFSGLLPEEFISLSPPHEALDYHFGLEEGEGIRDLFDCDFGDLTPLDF
Sequence of Aryl hydrocarbon receptor (Homo sapiens) (P35869 whole entry, looked up): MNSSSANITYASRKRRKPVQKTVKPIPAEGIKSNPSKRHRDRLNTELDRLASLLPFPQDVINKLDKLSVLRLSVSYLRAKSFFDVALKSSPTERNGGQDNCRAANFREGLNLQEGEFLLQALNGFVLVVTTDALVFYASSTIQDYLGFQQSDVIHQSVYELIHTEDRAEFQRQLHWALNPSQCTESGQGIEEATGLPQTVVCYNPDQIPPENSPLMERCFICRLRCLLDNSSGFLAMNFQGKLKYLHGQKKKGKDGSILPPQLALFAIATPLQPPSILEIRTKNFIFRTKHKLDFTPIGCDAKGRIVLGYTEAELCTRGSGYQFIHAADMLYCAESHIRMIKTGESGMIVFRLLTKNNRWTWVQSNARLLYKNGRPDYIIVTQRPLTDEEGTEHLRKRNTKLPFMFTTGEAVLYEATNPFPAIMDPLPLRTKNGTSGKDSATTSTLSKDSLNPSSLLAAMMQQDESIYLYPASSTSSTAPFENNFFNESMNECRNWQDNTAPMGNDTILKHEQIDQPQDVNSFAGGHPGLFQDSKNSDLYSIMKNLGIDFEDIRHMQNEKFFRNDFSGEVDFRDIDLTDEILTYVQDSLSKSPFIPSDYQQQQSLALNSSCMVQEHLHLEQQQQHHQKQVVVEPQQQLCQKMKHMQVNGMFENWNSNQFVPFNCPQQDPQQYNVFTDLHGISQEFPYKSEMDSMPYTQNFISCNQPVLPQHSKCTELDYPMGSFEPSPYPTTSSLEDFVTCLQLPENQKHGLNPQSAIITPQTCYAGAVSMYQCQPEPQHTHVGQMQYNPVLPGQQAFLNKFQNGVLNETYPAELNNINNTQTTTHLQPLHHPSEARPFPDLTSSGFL
Sequence of CCAAT/enhancer-binding protein beta (Homo sapiens) (P17676 whole entry, looked up): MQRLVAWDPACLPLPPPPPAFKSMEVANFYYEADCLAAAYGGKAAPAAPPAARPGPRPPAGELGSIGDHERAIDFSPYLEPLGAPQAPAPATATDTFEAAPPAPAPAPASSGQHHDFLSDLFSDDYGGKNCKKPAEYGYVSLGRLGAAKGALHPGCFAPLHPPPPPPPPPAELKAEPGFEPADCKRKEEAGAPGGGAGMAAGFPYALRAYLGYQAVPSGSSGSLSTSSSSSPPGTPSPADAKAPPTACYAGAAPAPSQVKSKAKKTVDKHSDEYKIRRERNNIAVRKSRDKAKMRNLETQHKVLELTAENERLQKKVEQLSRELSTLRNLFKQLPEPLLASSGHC
Sequence of Retinoic acid receptor alpha (Homo sapiens) (P10276 whole entry, looked up): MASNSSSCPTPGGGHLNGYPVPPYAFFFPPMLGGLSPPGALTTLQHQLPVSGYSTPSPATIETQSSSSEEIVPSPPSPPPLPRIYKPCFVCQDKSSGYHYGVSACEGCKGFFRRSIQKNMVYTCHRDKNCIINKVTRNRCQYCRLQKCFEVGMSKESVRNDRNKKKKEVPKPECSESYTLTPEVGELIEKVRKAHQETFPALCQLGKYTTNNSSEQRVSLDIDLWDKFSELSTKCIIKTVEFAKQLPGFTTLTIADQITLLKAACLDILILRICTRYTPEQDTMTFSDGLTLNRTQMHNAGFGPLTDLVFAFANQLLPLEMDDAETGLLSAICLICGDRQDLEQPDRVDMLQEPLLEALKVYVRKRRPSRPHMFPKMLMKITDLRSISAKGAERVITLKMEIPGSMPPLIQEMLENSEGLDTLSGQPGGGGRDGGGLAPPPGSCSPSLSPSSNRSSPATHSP

O=C1C2CC=CCC2C(=O)N1SC(Cl)(Cl)Cl (centres undefined)
not listed: [20]
inactive: all other assays above

CC1(C)C(C(=O)OC(C#N)c2cccc(Oc3ccccc3)c2)C1(C)C (centres undefined)
active: [5] 14.3 µM | [10] 3.62 µM
not listed: [16] | [20]
inactive: all other assays above

CSC(=O)c1c(C(F)F)nc(C(F)(F)F)c(C(=O)SC)c1CC(C)C
active: [5] 4.51 µM | [6] 81.5 µM | [10] 1.28 µM | [15] 3.83 µM
not listed: [16] | [20]
inactive: all other assays above

CCOc1nc(C(Cl)(Cl)Cl)ns1
active: [2] 20.8 µM | [9] 24.6 µM
not listed: [16] | [20]
inactive: all other assays above

O=P(O)(O)CCCl
inactive: all assays above

N#CN=C1SCCN1Cc1ccc(Cl)nc1
not listed: [16] | [20]
inactive: all other assays above

Cc1c(COC(=O)[C@@H]2[C@H](/C=C(\Cl)C(F)(F)F)C2(C)C)cccc1-c1ccccc1
active: [4] 11.3 µM | [15] 20.9 µM
not listed: [11]
inactive: all other assays above

COP(=O)(OC)O/C(C)=C/C(=O)N(C)C
active: [15] 23.5 µM
not listed: [11]
inactive: all other assays above

Cn1c(-c2ccccc2)cc(-c2ccccc2)[n+]1C
not listed: [16] | [20]
inactive: all other assays above

Nc1c(Cl)c(F)nc(OCC(=O)O)c1Cl
not listed: [20]
inactive: all other assays above

CNC(=O)N(C)c1nnc(C(C)(C)C)s1
not listed: [11] | [16]
inactive: all other assays above

CCOc1cc(C(C)(C)C)ccc1C1COC(c2c(F)cccc2F)=N1 (centres undefined)
active: [2] 4.09 µM | [5] 13.2 µM | [10] 4.26 µM
not listed: [11] | [16]
inactive: all other assays above

COP(=S)(OC)SCn1nnc2ccccc2c1=O
active: [2] 18.8 µM | [3] 6.88 µM | [7] 76.6 µM | [9] 13.3 µM | [13] 23.7 µM
not listed: [11]
inactive: all other assays above

Cc1cc(C)nc(Nc2ccccc2)n1
active: [2] 7.42 µM | [3] 6.27 µM | [7] 30.4 µM | [9] 27 µM | [13] 50 µM
not listed: [11] | [16]
inactive: all other assays above
